HT1080NT lethal: kills 2HG-producing HT-1080-NT fibrosarcoma cells; AID 686970; HT-1080-NT fibrosarcoma viability, CellTiter-Glo ATP luminescence, 48 h; Potency, µM (doses to about 46.1 µM), usual class: cytotoxic; 1.6% of 360,000 active;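 also: NT is the 2HG producing partner of a matched IDH1 knockdown line; nearly all actives have a fitted effect of over 55% in size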
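HT-1080-NT fibrosarcoma cells (2HG-overproducing), 750 cells/well in RPMI with 5% FBS, dosed after 2 h and incubated 48 h at 37C. CellTiter-Glo luminescence normalized to DMSO and no-cell wells; concentration-response curves fitted and classed.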
DT40 TDP1 no CPT: qHTS for Inhibitors of human tyrosyl-DNA phosphodiesterase 1 (TDP1): qHTS in cells in absence of CPT; DT40 Tdp1-/- hTDP1 cells, no CPT, ATP luminescence, 48 h; Potency, µM (doses to about 46.2 µM), usual class: inhibitors; 15% of 420,000 active; AID 686978, 2013; also: nearly all actives have a fitted effect of over 55% in size
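Cells were dispensed at 400 per well, compounds added by pin tool, plates incubated ≥48 hr at 37 °C, then CellTiter-Glo added for 30 min at room temperature before luminescence reading. Line: DT40 Tdp1-/- complemented with hTDP1; camptothecin omitted.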
TDP1 cell CPT: DT40-hTDP1 cell growth loss with CPT; Potency, µM (series often up to 46.2 µM), most hits filed as inhibitors; chicken DT40 Tdp1-/-;hTDP1 cells + 20 nM CPT, ATP luminescence, 48 h; AID 686979; 12% of 420,000 active; also: nearly all actives have a fitted effect of over 55% in size
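Chicken DT40 Tdp1-/- cells stably complemented with human TDP1 were seeded at 400 cells/well in medium containing 20 nM camptothecin, exposed to pin-transferred compounds, and grown at 37 °C for at least 48 hr. Viability was read as ATP luminescence.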
IL-1B inflam inh: blocks inflammasome-driven IL-1 beta release | THP-1 LPS/ATP IL-1B secretion, AlphaLISA, 16 h; hits give low values | activity change, % at 57.5 µM | 4.7% of 360,000 active | AID 743279; in the data active = activity change below about -50%; inconclusive = mostly about -30% to -49%
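Secreted IL-1B measured by AlphaLISA bead assay after 16 h compound exposure of THP-1 cells; compounds (final up to 57.5 uM) added 1 h before LPS (250 ng/mL) and ATP (1.25 mM) stimulation; lower signal means less secretion.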
HT1080 IDH1KD tx: toxicity to HT-1080 IDH1 knockdown cells (counter line); HT-1080 IDH1 knockdown viability, ATP luminescence, 48 h; 2% of 360,000 active; Potency, µM (doses to about 46.1 µM), actives largely listed as cytotoxic
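% activity derives from luminescence (CellTiter-Glo), normalised to DMSO and no-cell wells. HT-1080-IDH1KD cells, 750/well, had 48 h compound exposure at 37 °C.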
Hits are given with their value; - = inactive; ? = inconclusive; . = no result given; ! = not active in a repeat. Compounds with a hit are over-represented: about 19% of the library has one in this group of screens. Unless noted, calls follow the shape of the dose curve; as a rule, active = well fitted curve in the direction sought with a large enough effect; inconclusive = small, poorly fitted or top-dose-only effect, or another doubt; inactive = no such curve, though single readings can be large; an effect the other way counts as inactive or inconclusive.

SMILES	HT1080NT lethal	DT40 TDP1 no CPT	TDP1 cell CPT	IL-1B inflam inh	HT1080 IDH1KD tx
COc1ccc(S(=O)(=O)N(C)c2nc3ccccc3n3c(CC(C)C)nnc23)cc1	-	21µM	26µM	-	-
Cc1ccc(S(=O)(=O)Cc2ccc(C(=O)NCCc3ccc(Cl)cc3)o2)cc1	.	29µM	16µM	.	.
N#Cc1ccc(C(=O)Nc2ccc3c(c2)N(C2CCCC2)C(=O)c2ccccc2S3)cc1	.	18µM	23µM	.	.
Cc1ccc(C)c(NC(=O)/C(C#N)=C/c2ccc[nH]2)c1	-	-	18µM	-	-
CN1C(=O)c2ccccc2Sc2ccc(NC(=O)N3CCN(c4cccc(Cl)c4)CC3)cc21	.	5.2µM	7.3µM	.	.
CCOc1ccc(-c2cc(NC(=O)c3ccc(C)cc3)c(C(=O)OC)s2)cc1	.	-	-	.	.
CC(C)c1ccc(C2=NC(c3ccncc3)=Nc3ccc(F)cc3N2)cc1	.	?	23.1µM	.	.
Cc1cccc(CNS(=O)(=O)c2ccc(-c3coc(C)n3)cc2)c1	.	?	-	.	.
O=C1COc2ccc(-c3csc(NCC4CCCO4)n3)cc2N1 (stereo unspecified)	-	-	?	-	-
Cc1ccc(NC2=C(C(=O)c3ccccc3)N(C)S(=O)(=O)c3ccccc32)cc1	-	26µM	29µM	-	-
CC(=O)N1CCc2c(sc(NC(=O)C3CC3)c2-c2nc3ccccc3s2)C1	?	15µM	16µM	-84	?
O=C(Nc1ccc2c(c1)CCCN2C(=O)c1cccs1)c1c(F)cccc1F	-	?	?	-	-
Cc1cccc(NC(=O)CCC(=O)c2cccs2)n1	-	-	-	-	-
Cc1cccn2c(=O)nc(SCC(=O)Nc3ccc4c(c3)OCO4)nc12	-	-	-	-	-
COc1ccc(CNC(=O)C(c2ccccc2F)N(C(=O)c2csnn2)C2CC2)cc1 (stereo unspecified)	-	?	20.6µM	-	-
CCN(CC)S(=O)(=O)c1ccc(N2CCOCC2)c(NC(=O)COc2ccccc2)c1	-	?	?	-	-
CCCCCSc1ncnc2c1sc1nc(N3CCOCC3)c3c(c12)CCCC3	.	-	-	.	.
C[C@]12CCC(O)CC1CCC1C2CC[C@]2(C)C(c3cc(C(F)(F)F)n[nH]3)CCC12 (stereo partly specified)	-	13µM	?	-	-
COc1ccc(C2C3=C(CC(C)(C)CC3=O)Oc3ncn4nc(-c5ccccc5)nc4c32)cc1 (stereo unspecified)	-	-	-	-	-
COC(=O)c1ccc(C(=O)N2CCc3c(C(=O)NC(C)c4ccco4)c(OC)cc(=O)n3CC2)cc1 (stereo unspecified)	.	-	-	.	.
CCOC(=O)C1=CNS(=O)(=O)NC1c1ccc(Br)cc1F (stereo unspecified)	-	-	-	-	-
CC(=O)Oc1cccc(C(=O)Nc2ccccc2C(=O)N2CCCC2)c1	-	-	-	-	-
CCOc1ccc(C(=O)NCC(=O)N2CC=C(c3ccccc3)CC2)cc1OCC	-	-	-	-	-
CC(C)C[C@@H](CN1CCCC1CN1C(=S)NC[C@@H]1Cc1ccc(O)cc1)N1C[C@H](Cc2ccccc2)N(CCc2ccccc2)C1=S (stereo partly specified)	-	15µM	?	-	-
O=C1CNC(=S)N1Cc1cccc(Cl)c1	-	-	-	-	-
SMILES	HT1080NT lethal	DT40 TDP1 no CPT	TDP1 cell CPT	IL-1B inflam inh	HT1080 IDH1KD tx
Clc1ccc(SCCOCCN2CCCCC2)cc1	-	16µM	?	-	-
Cc1ccc(-c2nn(-c3ccccc3)cc2/C=N/NS(=O)(=O)c2ccccc2)cc1	?	?	29µM	-	?
Cc1nc(N2CCN(c3ccccn3)CC2)c2c(C)c(C(=O)Nc3ccc(Cl)cc3)sc2n1	-	?	?	-58	-
Nc1nonc1C(=O)NCCNS(=O)(=O)c1ccc(Br)cc1	-	-	-	-	-
COc1ccccc1N(C(=O)c1snc(C(N)=O)c1N)C(C(=O)NCc1ccccc1)c1ccc(C)o1 (stereo unspecified)	-	?	?	-73	-
Cc1ccc(OCCNc2cc(N3CCN(CCO)CC3)ccc2[N+](=O)[O-])cc1C	?	29µM	?	?	?
Cc1cccc(C(=O)Oc2c(Br)cc(Br)cc2/C=N/NC(=O)c2ccncc2)c1	-	-	-	-	-
Cn1cc(-c2nc3cncnc3n(CCN)c2=O)c2ccccc21	.	16.4µM	23.1µM	.	.
O=C(NN(CC(O)COc1ccccc1)CC(O)COc1ccccc1)c1ccccc1 (stereo unspecified)	-	-	-	-	-
COc1cccc(CNc2cccc3cccnc23)c1O	-	?	?	-	?
CC(Oc1ccc(F)cc1)C(=O)Nc1cc(S(=O)(=O)N2CCCCC2)ccc1N1CCOCC1 (stereo unspecified)	-	16µM	-	-	-
CCOC(=O)Nc1ccc(S(=O)(=O)N2CCC(c3nc4ccccc4[nH]3)CC2)cc1	-	?	?	?	-
CC[C@@]1(C(=O)OC)N[C@H](CN(C)C(=O)c2ccc(F)cc2)[C@@H]2C(=O)N(C)C(=O)[C@@H]21	-	-	-	-	-
Cc1ccc(CONC(=O)/N=C/N(C)C)cc1	-	-	-	-	-
Cc1ccc(NC(=O)c2sc3ncn(CC(=O)N4CCN(c5ccccn5)CC4)c(=O)c3c2C)cc1	-	?	-	-	-
CCn1cc2nc(SCc3cccc(OC)c3)n(Cc3ccc(Cl)cc3)c(=O)c2n1	.	13µM	16µM	.	.
CCN(CC(=O)Nc1c(F)cccc1F)C(=O)C1CCN(S(=O)(=O)c2ccc(C)cc2C)CC1	-	-	-	-	-
O=C(CN1CCCN(S(=O)(=O)c2ccc(Br)cc2)CC1)Nc1cccc(C(F)(F)F)c1	.	12µM	21µM	.	.
COc1cc2ccc(=O)oc2c(O)c1O	-	?	21µM!	-	-
COc1ccc(CCNC(=O)Nc2ccc3c(c2)c(=O)n(C)n3Cc2ccc(Cl)cc2)cc1OC	-	?	8.2µM	-	-
CN1C(=O)C2(SCC(=O)N2c2ccc(Cl)cc2)c2ccccc21 (stereo unspecified)	.	?	-	.	.
Cc1nn(-c2ccccc2)c2c1C(O)n1c(nc3ccccc31)S2 (stereo unspecified)	-	15.8µM	14.6µM	-86.0	-
CCOC(=O)c1[nH]c2ccc(OCC)cc2c1NC(=O)CN1CCN(c2ccccc2)CC1	-	?	21µM	-	-
c1ccc(-c2ccc3c(c2)NCCN3)cc1	-	?	?	-75	-
N=C(N)SCc1ccc(Cl)cc1Cl	-	18µM	23µM	-101	-

Assay outcomes (PubChem)
